Only some compounds are listed: those with a hit (about 3% of all), similar ones and a draw of the others.
TRAIL sens C8: viability loss with TRAIL in NB7+C8 cells, primary screen, TRAIL sensitizer project, cell-based, ATPlite luminescence; inhibition (viability loss, TRAIL sensitization), % at 10 µM; hit rate 1% among 360,000; AID 624354, 2012;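 active means compounds causing at least 50% loss of cell viability in the single-dose screen, relative to plate controls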
SENP7 block: SENP7 protease inhibitors, primary screen, biochemical, luminescence, uHTS; recombinant SENP7, Z-RLRGG-aminoluciferin luminescence, 40 min; Sentrin-specific protease 7 (Homo sapiens), Q9BQF6; AID 434973, 2010; inhibition, % at 5 µM; hit rate 1.5% among 330,000;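 active means inhibition above about 50% at the single test dose, limit read from the data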
Target sequence (Q9BQF6 706-1050 limits assumed): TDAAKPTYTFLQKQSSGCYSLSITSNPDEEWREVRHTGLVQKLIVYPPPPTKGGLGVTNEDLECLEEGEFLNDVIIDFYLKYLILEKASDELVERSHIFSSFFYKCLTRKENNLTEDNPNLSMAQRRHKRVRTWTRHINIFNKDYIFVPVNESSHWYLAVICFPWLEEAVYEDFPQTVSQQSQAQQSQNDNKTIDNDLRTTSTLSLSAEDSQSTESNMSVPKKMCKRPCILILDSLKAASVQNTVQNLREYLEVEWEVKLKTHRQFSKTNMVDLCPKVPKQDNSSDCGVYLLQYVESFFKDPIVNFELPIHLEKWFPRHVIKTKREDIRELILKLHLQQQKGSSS
SENP6 inh: SENP6 protease inhibitors, primary screen, biochemical, luminescence, uHTS | Sentrin-specific protease 6 (Homo sapiens), Q9GZR1 | Recombinant SENP6 catalytic domain, aminoluciferin luminescence | inhibition, % at 10 µM | hit rate 1.8% among 330,000;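 active means inhibition above about 50% at the single tested dose, limit read from the data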
SENP8 block-1: human SENP8 protease inhibitors, primary screen, biochemical, fluorescence, Nedd8 protein substrate, uHTS; Sentrin-specific protease 8 (Homo sapiens), Q96LD8; recombinant SENP8; inhibition, % at 20 µM; hit rate 0.64% among 360,000; in the data active means inhibition mostly above about 40%, no sharp cut-off; inactive means mostly below about 27%
PPC-1+TRAIL kill: compounds killing PPC-1 cancer cells with TRAIL present, primary screen, TRAIL potentiator project, ATPLite luminescence, uHTS; PPC-1 cells + TRAIL, ATPLite viability luminescence; AID 1443, 2008; cell killing (% activity), % at 4 µM or 5 µM; hit rate 0.41% among 220,000;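 active means cell killing above 50% in the first pass at 4 µM, then a duplicate retest at 5 µM averaging 50% or more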
SENP8 block-2: SENP8 protease inhibitors, primary screen, biochemical, luminescence. purified SENP8, Z-RLRGG-aminoluciferin cleavage. hit rate 1.2% among 330,000. AID 2540, 2010. inhibition, % at 10 µM. Sentrin-specific protease 8 (Homo sapiens), Q96LD8; in the data active means inhibition above about 50%
SENP8 conf: SENP8 protease inhibitors, retest, confirmation, biochemical, luminescence, single concentration. inhibition, % at 12.5 µM. shares compounds with SENP7 block. hit rate 40% among 6,200. Recombinant SENP8, Z-RLRGG-aminoluciferin luminescence, 60 min;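 active means mean inhibition across replicates above about 50%, limit read from the data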
SENP6 confirm: SENP6 protease inhibitors, confirmation, biochemical, luminescence, single concentration | shares compounds with SENP7 block | recombinant SENP6, Z-RLRGG-aminoluciferin luminescence | inhibition, % at 12.5 µM | hit rate 58% among 6,200 | AID 488915, 2010
SENP7 confirm: SENP7 protease inhibitors, retest, confirmation, biochemical, luminescence, single concentration | shares compounds with SENP7 block | recombinant SENP7, Z-RLRGG-aminoluciferin luminescence, 40 min | inhibition, % at 12.5 µM | hit rate 69% among 6,200 | AID 488917, 2010
Casp3 select: caspase-3 protease inhibitors, confirmation, selectivity assay for SENP inhibitor project, biochemical, single concentration; shares compounds with SENP7 block; inhibition, % at 12.5 µM; hit rate 60% among 6,200; AID 488918, 2010; purified caspase-3, Z-DEVD-aminoluciferin luminescence, 60 min;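 active means mean inhibition above about 50%, limit read from the data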
Target sequence (P42574 28-227 limits assumed): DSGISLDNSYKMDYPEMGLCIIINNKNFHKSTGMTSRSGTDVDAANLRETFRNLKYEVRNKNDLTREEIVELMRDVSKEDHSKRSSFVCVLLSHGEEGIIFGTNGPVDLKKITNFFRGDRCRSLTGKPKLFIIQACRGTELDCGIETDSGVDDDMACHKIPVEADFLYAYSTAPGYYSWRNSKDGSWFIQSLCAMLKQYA
Luc interf: interferes with luciferase luminescence in SENP counter-screen; AID 488919; inhibition, % at 12.5 µM; hit rate 39% among 6,200; shares compounds with SENP7 block; Pre-incubated SENP8/Z-RLRGG-aminoluciferin, luciferase luminescence interference;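 active means mean inhibition above about 50% when retested at one dose, limit read from the data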
Each line names hits and unclear results; the compound was inactive in the other large screens (follow-up assays come after a bar, where shown).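 How the source made its calls, unless noted: active means mean inhibition above about 50% in the one-dose retest (limit read from the data); inactive means the rest.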

O=C(Oc1ccc(-c2cnc3ccccc3n2)cc1)c1ccco1	SENP7 block 98.4, SENP6 inh 88.5, SENP8 block-2 92.2 | SENP8 conf 76.2 | SENP6 confirm 83.3 | SENP7 confirm 94.4 | Casp3 select 87.1 | Luc interf inactive
CCOc1cccc(C(=O)Nc2ccc3ccccc3c2)c1	SENP7 block 92.2, SENP6 inh 92.9, SENP8 block-2 88.4 (no result: PPC-1+TRAIL kill) | SENP8 conf inactive | SENP6 confirm 65.7 | SENP7 confirm 98.9 | Casp3 select inactive | Luc interf inactive
O=C(Nc1nc2ccc(F)cc2s1)c1cccs1	SENP7 block 95, SENP6 inh 91, SENP8 block-2 92 | SENP8 conf 67 | SENP6 confirm 96 | SENP7 confirm 103 | Casp3 select 93 | Luc interf 81
O=C(Nc1ccc(Nc2ccccc2)cc1)Nc1ccccc1Cl	SENP7 block 85.1, SENP6 inh 88.4, SENP8 block-2 85.8 | SENP8 conf 70.9 | SENP6 confirm 89.4 | SENP7 confirm 98.9 | Casp3 select 56.1 | Luc interf 63.0
O=C(CN1C(=O)COc2ccccc21)Nc1ccc(N2CCOCC2)cc1	none (no result: PPC-1+TRAIL kill)
Cc1cc(C(=O)Nc2cnc3ccccc3c2)ccc1[N+](=O)[O-]	none
COc1ccccc1-c1nnc(-c2ccc(C)cc2)o1	TRAIL sens C8 53.1, SENP7 block 55.2, SENP6 inh 55.5 (no result: PPC-1+TRAIL kill) | SENP8 conf 50.5 | SENP6 confirm inactive | SENP7 confirm 74.0 | Casp3 select 54.1 | Luc interf 55.7
COc1ccc(OC)c(-n2nnnc2SCC(=O)Nc2ccc(C(=O)N3CCCCC3)cc2)c1	SENP7 block 57.2 | SENP8 conf inactive | SENP6 confirm inactive | SENP7 confirm inactive | Casp3 select inactive | Luc interf inactive
Brc1ccc(/C=N/Nc2nc3ccccc3o2)cc1	SENP7 block 55.4 (no result: PPC-1+TRAIL kill) | SENP8 conf inactive | SENP6 confirm inactive | SENP7 confirm inactive | Casp3 select inactive | Luc interf inactive
Cn1c(=N)n(CC(=O)c2ccc(Cl)c(Cl)c2)c2ccccc21	TRAIL sens C8 66.2, SENP7 block 52.4, SENP6 inh 50.8 (no result: PPC-1+TRAIL kill) | SENP8 conf inactive | SENP6 confirm inactive | SENP7 confirm inactive | Casp3 select inactive | Luc interf inactive
Cc1ccc(O)c(-c2cc3ccccc3[nH]2)c1	SENP7 block 53, SENP6 inh 71 | SENP8 conf 62 | SENP6 confirm 62 | SENP7 confirm 83 | Casp3 select inactive | Luc interf 71
CC(=O)SCC(=O)N=c1sc2cc(F)ccc2n1C	none
Cc1nc(C)c(C(=O)NNS(=O)(=O)c2ccc3ccccc3c2)s1	none
Cc1cccc(-n2ncc3c(N(CCO)CCO)ncnc32)c1	none
CC(C(=O)O)c1ccc(C(=O)c2ccccc2)s1 (stereo not drawn)	SENP6 inh 68.4, SENP8 block-2 52.1 (no result: PPC-1+TRAIL kill) | SENP8 conf 61.6 | SENP6 confirm 51.6 | SENP7 confirm 79.3 | Casp3 select 87.9 | Luc interf 61.0
CC1Cc2ccccc2N1C(=O)COC(=O)c1ccco1 (stereo not drawn)	none (no result: SENP7 block, SENP6 inh, PPC-1+TRAIL kill, SENP8 block-2)
Cc1nccn1CC1CCc2c(c3ccccc3n2C)C1=O (stereo not drawn)	none (no result: PPC-1+TRAIL kill)
O=c1c2cc(Br)ccc2nc(-c2ccccc2)n1O	SENP6 inh 62.5 (no result: PPC-1+TRAIL kill) | SENP8 conf 64.8 | SENP6 confirm 60.9 | SENP7 confirm 84.5 | Casp3 select 60.8 | Luc interf 72.2
Cc1ccc(NC(=O)CSc2nnnn2-c2cccnc2)c(C)c1	none (no result: PPC-1+TRAIL kill)
Cc1cccc(Nc2nc(-c3ccc(F)cc3)cs2)n1	SENP7 block 84.6, SENP6 inh 95.6, SENP8 block-2 84.3 (no result: PPC-1+TRAIL kill) | SENP8 conf inactive | SENP6 confirm 81.3 | SENP7 confirm 96.9 | Casp3 select 55.7 | Luc interf inactive
Cc1[nH]n(-c2ccc([N+](=O)[O-])cc2)c(=O)c1C=NCC1CCCO1 (stereo not drawn)	none
C#CCN(C[C@@H]1[C@@H](OC(=O)NC2CCCC2)[C@@H](OC(=O)NC2CCCC2)Cn2c(=O)ccc(=O)n21)S(=O)(=O)c1ccc(C)cc1	none (no result: SENP7 block, SENP6 inh, PPC-1+TRAIL kill, SENP8 block-2)
COc1ccc2[nH]cc(CCNC(=O)Cc3ccc(F)cc3)c2c1	none (no result: PPC-1+TRAIL kill)
O=C(O)c1ccc(/C=N/Nc2nc3ccccc3[nH]2)cc1	SENP7 block 57.9 | SENP8 conf inactive | SENP6 confirm inactive | SENP7 confirm inactive | Casp3 select inactive | Luc interf inactive
COc1cccc(OC)c1C(=O)N1CCN(S(=O)(=O)c2ccccc2)CC1	none
CCOc1ccc(N=C(C)C2=C(O)c3ccccc3C2=O)cc1	SENP7 block 84, SENP6 inh 85, SENP8 block-2 78 | SENP8 conf inactive | SENP6 confirm inactive | SENP7 confirm inactive | Casp3 select inactive | Luc interf inactive
CCOc1ccc2nc(NC(=O)Nc3cccs3)sc2c1	SENP6 inh 68, SENP8 block-2 57 | SENP8 conf 51 | SENP6 confirm 61 | SENP7 confirm 82 | Casp3 select inactive | Luc interf inactive
O=C(Nc1ccccc1C(=O)O)c1cccc(F)c1	SENP6 inh 75, SENP8 block-2 51 (no result: PPC-1+TRAIL kill) | SENP8 conf 75 | SENP6 confirm 70 | SENP7 confirm 92 | Casp3 select 87 | Luc interf 75
O=C(CSc1nnc(-c2ccc(O)cc2)o1)N1CCOCC1	none
